Assay results reported in PubChem BioAssay.
The source made the active and inactive calls.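 Rule for the calls, unless noted: active = visually confirmed hit in the image check and inhibition above 20%; inconclusive = visually confirmed hit but inhibition not above 20%; inactive = no visual hit in the image check.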

Key:
[1] = inhibitors of TNFa-induced NFkB p65 translocation, primary screen, imaging, HUVEC, MLSMR starter and 10KST1 sets (AID 438;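 active = inhibition above 20% together with a positive visual image hit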;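 note: compound added about 3h40 before a 20 min TNFalpha stimulation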;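 for inhibition: signal is the nuclear over cytoplasmic p65 intensity ratio per well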); settings: HUVEC TNFa-induced p65 nuclear translocation; cell count: measured here: nuclei count (cytotoxicity indicator), at 2.08 µM unless noted; inhibition: at 2 µM, stronger effect = higher value unless noted
[2] = inhibitors of mutant huntingtin aggregation, primary screen, imaging, exon1htt(103Q)mCFP cells, high-content imaging (AID 483;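 active = visual image review flags a hit and inhibition of aggregation exceeds 20%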;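 note: compound exposure lasted 3 days before fixation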;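 for nuclei count: percent of the per-plate median nuclei count of sample wells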); settings: exon1htt(103Q)mCFP cell line, aggregate imaging, at 2 µM; inhibition of aggregation: stronger effect = higher value; nuclei count: measured here: cell count, toxicity
[3] = inhibitors of E-selectin induction by TNFa, primary screen, imaging, HUVEC, immunofluorescence, MLSMR starter and 10KST1 sets (AID 487); settings: HUVEC TNFalpha-induced E-selectin immunofluorescence imaging, at 2 µM; inhibition: stronger effect = higher value; nuclei count: measured here: cell number, toxicity;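 for inhibition: signal is fraction of cell area covered by stained E-selectin grains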;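 for nuclei count: 100% = median nuclei count of all wells on the same plate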
[4] = target: Voltage-gated potassium channel subunit beta-2 (Rattus norvegicus) (UniProt P62483); assay: KvBeta enzyme negative modulators, primary screen, biochemical, NADPH fluorescence (AID 622;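 active = fluorescence slope higher than the sample average by over 3 SD, cut at about -0.22 in these data, passing the limit was not always enough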;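 note: slope of raw intensity against log time taken from 70 to 1610 s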); settings: recombinant KvBeta, 4-cyanobenzaldehyde reduction, at 10 µM, stronger effect = higher value
[5] = target: Voltage-gated potassium channel subunit beta-2 (Rattus norvegicus) (UniProt P62483); assay: KvBeta positive modulators, primary screen, biochemical, NADPH fluorescence (AID 623;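 active = NADPH fluorescence slope more negative than the mean of all samples by about 3 SD, 99.7% confidence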;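 note: fluorescence intensity change per second fitted from 20 to 320 s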); settings: Recombinant KvBeta, NADPH fluorescence decrease slope, 10 min; at 10 µM; stronger effect = lower value
[6] = target: Alpha-2C adrenergic receptor (Homo sapiens) (UniProt P18825); assay: modulators of alpha2C/GIRK thallium flux, primary screen, cell-based, HEK293 alpha2C/GIRK1/2 (AID 624;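 active = fluorescence slope after compound addition differing from the mean of all screened samples at 99.7% confidence, in either direction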;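 note: slope of fluorescence ratio to pre-addition baseline per second over 15 to 24 s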); settings: thallium flux BTC fluorescence, at 10 µM, actives lie on both sides
[7] = inhibitors of Sendai virus-induced IRF3 signaling, primary screen, TLR/RLR signaling modifier project, cell-based, Sendai virus stimulus, luciferase, 10K MLSCN set (AID 602276;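 active = inhibition at or above 50% at 10 µM; inactive = inhibition below 50%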;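 note: firefly luciferase from ISG56 promoter only with Renilla not read in this screen; 0% = Sendai virus plus DMSO and 100% = medium plus DMSO without virus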); settings: HEK293 RL24 IRF3 luciferase reporter, at 10 µM, stronger effect = higher value
[8] = inhibitors of poly I:C-induced TLR3 signaling, primary screen, cell-based, poly I:C stimulus, luciferase, 10K MLSCN set (AID 602277;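 active = inhibition of the reporter signal at or above 50%; inactive = inhibition below 50%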); settings: HEK293-TLR3 RL24 IRF3 luciferase reporter, at 10 µM, stronger effect = higher value
[9] = inhibitors of larval lipid processing in zebrafish, primary screen, whole organism, PED6 fluorescence, gall bladder and intestine (AID 686;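 active = a full or partial loss of lipid-probe fluorescence in the fish gall bladder, intestine or both, judged by eye; inactive = no fluorescence loss, or compound toxic to the fish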;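 note: larvae 5 to 7 days old with five fish per well; signal comes from phospholipase A2 cleavage of quenched PED6 carried via bile; overnight exposure to compound and PED6 before scoring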); settings: Zebrafish larvae PED6 lipid processing, fluorescence scoring
[10] = target: Muscarinic acetylcholine receptor M4 (Homo sapiens) (UniProt P08173); assay: compounds altering M4/GIRK thallium flux, either direction, primary screen, M4 allosteric agonist project, cell-based, HEK293 M4/GIRK, BTC-AM (AID 625;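 active = fluorescence slope after compound addition differing from the mean of all tested samples at 99.7% confidence, mostly higher but some lower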;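 note: thallium influx through GIRK channels coupled to M4 in HEK293 cells with BTC-AM dye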); settings: at 10 µM, actives lie on both sides
Muscarinic acetylcholine receptor M4 (Homo sapiens), sequence (P08173 whole entry, looked up): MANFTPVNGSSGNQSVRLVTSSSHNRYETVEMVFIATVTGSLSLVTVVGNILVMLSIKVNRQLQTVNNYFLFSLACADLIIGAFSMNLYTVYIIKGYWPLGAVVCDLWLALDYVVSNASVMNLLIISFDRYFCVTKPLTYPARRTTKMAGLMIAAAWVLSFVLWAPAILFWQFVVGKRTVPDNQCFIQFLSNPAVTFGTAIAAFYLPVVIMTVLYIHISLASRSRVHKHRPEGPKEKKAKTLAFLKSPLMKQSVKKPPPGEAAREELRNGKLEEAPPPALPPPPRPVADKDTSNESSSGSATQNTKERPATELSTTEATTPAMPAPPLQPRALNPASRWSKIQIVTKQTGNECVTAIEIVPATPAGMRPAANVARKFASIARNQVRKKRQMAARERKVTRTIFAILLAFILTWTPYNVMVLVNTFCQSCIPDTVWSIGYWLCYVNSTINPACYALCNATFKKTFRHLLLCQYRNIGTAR

Voltage-gated potassium channel subunit beta-2 (Rattus norvegicus), sequence (P62483 whole entry, looked up): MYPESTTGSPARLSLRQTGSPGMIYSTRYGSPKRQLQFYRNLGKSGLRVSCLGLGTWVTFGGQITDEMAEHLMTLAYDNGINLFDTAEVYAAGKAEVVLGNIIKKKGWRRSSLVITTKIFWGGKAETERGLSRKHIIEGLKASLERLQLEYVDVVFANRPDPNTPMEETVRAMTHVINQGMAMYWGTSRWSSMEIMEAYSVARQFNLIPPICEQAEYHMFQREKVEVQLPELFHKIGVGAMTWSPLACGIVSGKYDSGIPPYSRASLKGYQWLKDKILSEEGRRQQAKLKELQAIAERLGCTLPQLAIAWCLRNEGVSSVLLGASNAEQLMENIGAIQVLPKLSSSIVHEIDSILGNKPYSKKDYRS
Alpha-2C adrenergic receptor (Homo sapiens), sequence (P18825 whole entry, looked up): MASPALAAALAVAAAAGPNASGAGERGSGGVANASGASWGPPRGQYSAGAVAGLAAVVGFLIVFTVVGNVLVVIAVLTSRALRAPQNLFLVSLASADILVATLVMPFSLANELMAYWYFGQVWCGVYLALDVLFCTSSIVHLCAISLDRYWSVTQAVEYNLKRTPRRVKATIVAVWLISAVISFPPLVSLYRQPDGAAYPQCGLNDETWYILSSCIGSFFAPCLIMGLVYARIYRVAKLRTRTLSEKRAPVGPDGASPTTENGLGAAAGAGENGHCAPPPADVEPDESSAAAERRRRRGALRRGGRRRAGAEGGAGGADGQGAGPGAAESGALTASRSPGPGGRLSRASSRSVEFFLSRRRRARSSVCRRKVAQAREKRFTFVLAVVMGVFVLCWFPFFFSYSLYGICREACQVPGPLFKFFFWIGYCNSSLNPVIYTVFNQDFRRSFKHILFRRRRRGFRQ

SMILES | cell count [1] | inhibition [1] | inhibition of aggregation [2] | nuclei count [2] | inhibition [3] | nuclei count [3] | fluorescence slope [4] | NADPH fluorescence slope [5] | slope [6] | inhibition [7] | inhibition [8] | outcome [9] | fluorescence slope [10]
CC1=C(C(=O)N2CCC3(CC2)OCCO3)C2(CCC(C)CC2)OC1=O (stereo not drawn) | 651 | -25.5% (inactive) | 3.3% (inactive) | 104% | -0.9% (inactive) | 103% | -0.377 (inactive) | -4.4e-05 (inactive) | 0.00593 (inactive) | 7.64% (inactive) | 31.1% (inactive) |  | 
CCCCOc1ccc(CN2CCN(CCO)CC2)cc1 | 644 | 2.9% (inactive) | -4.6% (inactive) | 115% | -3.3% (inactive) | 96.5% | -0.43 (inactive) | -0.00013 (inactive) | 0.00523 (inactive) | 5.26% (inactive) | 10.1% (inactive) |  | 
CCCCCCC(N)CC(=O)O (stereo not drawn) | 689 | 2.4% (inactive) | -9.8% (inactive) | 116% | 42.8% (inactive) | 80.1% | -0.456 (inactive) | -3e-05 (inactive) | 0.00377 (inactive) | 9.07% (inactive) | 28% (inactive) |  | 
CCOC(=O)C1SC2(C(F)F)CC1(O)c1c(c(OC)c3occc3c1OC)O2 (stereo not drawn) | 665 | -5.1% (inactive) | 13% (inactive) | 98.5% | 52.9% (inactive) | 105% | -0.326 (inactive) | -5.6e-05 (inactive) | 0.00497 (inactive) | 4.1% (inactive) | 14.4% (inactive) |  | 
CC1CCC(C(=O)NC(C(=O)N2CCC3(CC2)OCCO3)C(C)C)CC1 (stereo not drawn) | 251 | 3.4% (inactive) | 0.1% (inactive) | 97.2% | 1.3% (inactive) | 88% | -0.399 (inactive) | -0.00014 (inactive) | 0.00626 (inactive) | 5.72% (inactive) | 20.1% (inactive) |  | 
O=C(c1ccncc1)C12CN3CN(CN(C3)C1)C2 | 459 | 4.5% (inactive) | 15.7% (inactive) | 104% | -155% (inactive) | 98.1% | -0.409 (inactive) | -3.9e-05 (inactive) | 0.00372 (inactive) | 10% (inactive) | 30.7% (inactive) |  | 
O=C1CC(c2ccccc2)CC(O)=C1C=NCCN1CCN(C(=O)Cc2ccccc2)CC1 (stereo not drawn) | 450 | 2.9% (inactive) | 8.6% (inactive) | 92.1% | -82.2% (inactive) | 115% | -0.529 (inactive) | 3.3e-05 (inactive) | 0.00558 (inactive) | 17.1% (inactive) | 25.9% (inactive) |  | 
O=C(C(Cc1ccccc1)NS(=O)(=O)c1ccc(F)cc1)N1CCC2(CC1)OCCO2 (stereo not drawn) | 381 | -11.2% (inactive) | -7% (inactive) | 99.8% | -43.8% (inactive) | 122% | -0.437 (inactive) | 8.6e-06 (inactive) | 0.00508 (inactive) | 11.2% (inactive) | 37.1% (inactive) |  | 
CCOC(=O)C1=C(N)OC(C)=C(C(=O)OCCOC)C12C(=O)Nc1ccccc12 (stereo not drawn) | 336 | 4.8% (inactive) | -0.2% (inactive) | 91.4% | -113% (inactive) | 97% | -0.454 (inactive) | -0.000189 (active) | 0.00493 (inactive) | 19.8% (inactive) | 32% (inactive) | inactive | 
Cc1cc(NC(=O)COC(=O)c2c(C)nn(Cc3ccccc3)c2Cl)no1 | 346 | 7.3% (inactive) | -4.8% (inactive) | 90.6% | -68.8% (inactive) | 109% | -0.377 (inactive) | -0.000127 (inactive) |  | 3.25% (inactive) | 12.9% (inactive) |  | 0.00868 (inactive)
O=C(O)Cn1cc(C(=O)c2ccccc2)c2ccccc21 | 389 | -3.3% (inactive) | 16.7% (inactive) | 89.2% | -22.1% (inactive) | 104% | -0.352 (inactive) | 1.2e-06 (inactive) | 0.00605 (inactive) | 9.27% (inactive) | 23% (inactive) | inactive | 
O=C(C1CCCN(c2nnc(-n3cccc3)s2)C1)N1CCC2(CC1)OCCO2 (stereo not drawn) | 597 | -2.2% (inactive) | 1.5% (inactive) | 115% | 8.1% (inactive) | 92.8% | -0.388 (inactive) | -4.5e-05 (inactive) | 0.00502 (inactive) | -2.39% (inactive) | -5.8% (inactive) | inactive | 
CCN1c2nc3c(C)cccn3c(=O)c2CC2(C(=O)N(C)C(=O)N(C)C2=O)C1C (stereo not drawn) | 413 | 8.9% (inactive) | 8.3% (inactive) | 100% | 19.8% (inactive) | 111% | -0.477 (inactive) | -5.3e-05 (inactive) | 0.00711 (inactive) | 16.5% (inactive) | 17.7% (inactive) |  | 
Cn1c(=O)cc(SCC(=O)N2CCC3(CC2)OCCO3)c2ccc(Cl)cc21 | 442 | 0.9% (inactive) | 7.2% (inactive) | 84.4% | 22.8% (inactive) | 106% | -0.556 (inactive) | -3.6e-05 (inactive) |  | 32.3% (inactive) | 38.4% (inactive) |  | 0.00629 (inactive)
CC12CCCCC1=[N+]([O-])CN2O (stereo not drawn) | 725 | -10% (inactive) | -27.6% (inactive) | 99.9% | -15.8% (inactive) | 118% | -0.554 (inactive) | 1.5e-05 (inactive) |  | -0.121% (inactive) | 6.9% (inactive) |  | 0.0045 (inactive)
CSc1ccc(C(=O)C(C)(C)N2CCOCC2)cc1 | 401 | -5.2% (inactive) | -13.1% (inactive) | 102% | -65.3% (inactive) | 105% | -0.577 (inactive) | -4.3e-05 (inactive) |  | 14.9% (inactive) | 2.25% (inactive) |  | 0.00392 (inactive)
Cc1ccccc1NC1=NCCCS1 | 457 | -10.3% (inactive) | 29.9% (active) | 83.1% | 67.8% (inactive) | 74.1% | -0.357 (inactive) | -3.1e-05 (inactive) | 0.00361 (inactive) | 0.817% (inactive) | 19% (inactive) |  | 
C=CCn1c(O)c(C(C)=NCCCO)c(=O)[nH]c1=O | 631 | 5.7% (inactive) | -3.2% (inactive) | 108% | -110% (inactive) | 156% | -0.467 (inactive) | -4.7e-05 (inactive) | 0.00383 (inactive) | -1.46% (inactive) | 16.8% (inactive) |  | 
COc1cc(/C=N/n2cnnc2)ccc1OC(=O)N(C)C | 615 | -19.9% (inactive) | -14.7% (inactive) | 114% | -3.5% (inactive) | 98.1% | -0.436 (inactive) | 3.1e-05 (inactive) |  | 13% (inactive) | 20.9% (inactive) |  | 0.0081 (inactive)
COCCOC(=O)C1=C(N)Oc2c(c(=O)oc3ccccc23)C1c1ccncc1 (stereo not drawn) | 329 | 2.2% (inactive) | 1.7% (inactive) | 73% | 1.8% (inactive) | 73.8% | -0.474 (inactive) | -1.3e-05 (inactive) |  | 14.5% (inactive) | 27.3% (inactive) |  | 0.00616 (inactive)
COC(=O)c1c(C)n(Cc2ccc3c(c2)OCO3)c2ccc(O)cc12 | 598 | 2.2% (inactive) | -6.7% (inactive) | 109% | 30.8% (inactive) | 90.3% | -0.528 (inactive) | -1.6e-05 (inactive) |  | -0.687% (inactive) | -6.04% (inactive) |  | 0.0049 (inactive)
Nc1ccccc1C(=O)OC1CSC1 | 621 | -8.7% (inactive) | -13.4% (inactive) | 102% | -29.1% (inactive) | 93.5% | -0.559 (inactive) | -2.7e-06 (inactive) |  | 20.2% (inactive) | 15% (inactive) |  | 0.00479 (inactive)
CSc1ccc(CNC2CN3CCC2CC3)cc1 (stereo not drawn) | 350 | 0.2% (inactive) | -0.6% (inactive) | 103% | 32.3% (inactive) | 102% | -0.421 (inactive) | -9.5e-05 (inactive) |  | 12.2% (inactive) | 24.5% (inactive) |  | 0.00514 (inactive)
Cc1ccc(CS(=O)(=O)CCC(=O)N2CCC3(CC2)OCCO3)cc1 | 463 | 6% (inactive) | -8.2% (inactive) | 111% | -31.5% (inactive) | 109% | -0.573 (inactive) | -6.6e-05 (inactive) |  | 13.7% (inactive) | 16.9% (inactive) |  | 0.00375 (inactive)
CN1CCC(N(C)c2ncnc3ccc(Br)cc23)CC1 | 336 | 5% (inactive) | 4.3% (inactive) | 94.9% | 42.2% (inactive) | 79.5% | -0.606 (inactive) | -3.4e-05 (inactive) | 0.00666 (inactive) | 10.9% (inactive) | 23.5% (inactive) |  | 
CNP1(NC)=NC(C(F)(F)F)=NC(C(F)(F)F)=N1 | 338 | -24% (inactive) | 6.8% (inactive) | 112% | -0.4% (inactive) | 89.8% | -0.447 (inactive) | -3.2e-05 (inactive) | 0.00454 (inactive) | -2.73% (inactive) | 97.8% (active) | inactive | 
CCN1c2nc3ccccn3c(=O)c2CC2(C(=O)N(C)C(=O)N(C)C2=O)C1C (stereo not drawn) | 359 | 4.3% (inactive) | -17.6% (inactive) | 104% | -34% (inactive) | 114% | -0.482 (inactive) | 1.6e-06 (inactive) | 0.00491 (inactive) | 19% (inactive) | 19.6% (inactive) |  | 
C=CCN1C(=O)C2(C(C(=O)OCC)=C(N)Oc3c2c(=O)oc2ccccc32)c2ccccc21 (stereo not drawn) | 679 | -7.1% (inactive) | 10.1% (inactive) | 93.2% | -41% (inactive) | 91.1% | -0.467 (inactive) | -0.000107 (inactive) | 0.00519 (inactive) | 13.6% (inactive) | 21.3% (inactive) | inactive | 
